Bioassay records (PubChem)
This is a sample that favours compounds with a hit; in the whole collection about 1.1% have one here.
PfHsp40 yeast: restores yeast growth despite PfHsp40 toxicity. S. cerevisiae expressing PfHsp40, growth rescue, ATP luminescence. 0.68% of 340,000 active. growth rescue, % at 12.5 µM; in the data active = growth rescue above about 28%, passing the limit was not always enough;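 also: yeast W303a lacking pdr1 and pdr3 grown in galactose medium; growth measured after three days at 30 °C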
TcdB inh: inhibitors of Clostridioides difficile toxin B glycohydrolase | P18177 | TcdB glycohydrolase enzymatic assay, plate reader | inhibition, % at 9.99 µM | 0.24% of 350,000 active | AID 652162; in the data active = inhibition above about 10%
Target sequence (P18177 whole entry, looked up): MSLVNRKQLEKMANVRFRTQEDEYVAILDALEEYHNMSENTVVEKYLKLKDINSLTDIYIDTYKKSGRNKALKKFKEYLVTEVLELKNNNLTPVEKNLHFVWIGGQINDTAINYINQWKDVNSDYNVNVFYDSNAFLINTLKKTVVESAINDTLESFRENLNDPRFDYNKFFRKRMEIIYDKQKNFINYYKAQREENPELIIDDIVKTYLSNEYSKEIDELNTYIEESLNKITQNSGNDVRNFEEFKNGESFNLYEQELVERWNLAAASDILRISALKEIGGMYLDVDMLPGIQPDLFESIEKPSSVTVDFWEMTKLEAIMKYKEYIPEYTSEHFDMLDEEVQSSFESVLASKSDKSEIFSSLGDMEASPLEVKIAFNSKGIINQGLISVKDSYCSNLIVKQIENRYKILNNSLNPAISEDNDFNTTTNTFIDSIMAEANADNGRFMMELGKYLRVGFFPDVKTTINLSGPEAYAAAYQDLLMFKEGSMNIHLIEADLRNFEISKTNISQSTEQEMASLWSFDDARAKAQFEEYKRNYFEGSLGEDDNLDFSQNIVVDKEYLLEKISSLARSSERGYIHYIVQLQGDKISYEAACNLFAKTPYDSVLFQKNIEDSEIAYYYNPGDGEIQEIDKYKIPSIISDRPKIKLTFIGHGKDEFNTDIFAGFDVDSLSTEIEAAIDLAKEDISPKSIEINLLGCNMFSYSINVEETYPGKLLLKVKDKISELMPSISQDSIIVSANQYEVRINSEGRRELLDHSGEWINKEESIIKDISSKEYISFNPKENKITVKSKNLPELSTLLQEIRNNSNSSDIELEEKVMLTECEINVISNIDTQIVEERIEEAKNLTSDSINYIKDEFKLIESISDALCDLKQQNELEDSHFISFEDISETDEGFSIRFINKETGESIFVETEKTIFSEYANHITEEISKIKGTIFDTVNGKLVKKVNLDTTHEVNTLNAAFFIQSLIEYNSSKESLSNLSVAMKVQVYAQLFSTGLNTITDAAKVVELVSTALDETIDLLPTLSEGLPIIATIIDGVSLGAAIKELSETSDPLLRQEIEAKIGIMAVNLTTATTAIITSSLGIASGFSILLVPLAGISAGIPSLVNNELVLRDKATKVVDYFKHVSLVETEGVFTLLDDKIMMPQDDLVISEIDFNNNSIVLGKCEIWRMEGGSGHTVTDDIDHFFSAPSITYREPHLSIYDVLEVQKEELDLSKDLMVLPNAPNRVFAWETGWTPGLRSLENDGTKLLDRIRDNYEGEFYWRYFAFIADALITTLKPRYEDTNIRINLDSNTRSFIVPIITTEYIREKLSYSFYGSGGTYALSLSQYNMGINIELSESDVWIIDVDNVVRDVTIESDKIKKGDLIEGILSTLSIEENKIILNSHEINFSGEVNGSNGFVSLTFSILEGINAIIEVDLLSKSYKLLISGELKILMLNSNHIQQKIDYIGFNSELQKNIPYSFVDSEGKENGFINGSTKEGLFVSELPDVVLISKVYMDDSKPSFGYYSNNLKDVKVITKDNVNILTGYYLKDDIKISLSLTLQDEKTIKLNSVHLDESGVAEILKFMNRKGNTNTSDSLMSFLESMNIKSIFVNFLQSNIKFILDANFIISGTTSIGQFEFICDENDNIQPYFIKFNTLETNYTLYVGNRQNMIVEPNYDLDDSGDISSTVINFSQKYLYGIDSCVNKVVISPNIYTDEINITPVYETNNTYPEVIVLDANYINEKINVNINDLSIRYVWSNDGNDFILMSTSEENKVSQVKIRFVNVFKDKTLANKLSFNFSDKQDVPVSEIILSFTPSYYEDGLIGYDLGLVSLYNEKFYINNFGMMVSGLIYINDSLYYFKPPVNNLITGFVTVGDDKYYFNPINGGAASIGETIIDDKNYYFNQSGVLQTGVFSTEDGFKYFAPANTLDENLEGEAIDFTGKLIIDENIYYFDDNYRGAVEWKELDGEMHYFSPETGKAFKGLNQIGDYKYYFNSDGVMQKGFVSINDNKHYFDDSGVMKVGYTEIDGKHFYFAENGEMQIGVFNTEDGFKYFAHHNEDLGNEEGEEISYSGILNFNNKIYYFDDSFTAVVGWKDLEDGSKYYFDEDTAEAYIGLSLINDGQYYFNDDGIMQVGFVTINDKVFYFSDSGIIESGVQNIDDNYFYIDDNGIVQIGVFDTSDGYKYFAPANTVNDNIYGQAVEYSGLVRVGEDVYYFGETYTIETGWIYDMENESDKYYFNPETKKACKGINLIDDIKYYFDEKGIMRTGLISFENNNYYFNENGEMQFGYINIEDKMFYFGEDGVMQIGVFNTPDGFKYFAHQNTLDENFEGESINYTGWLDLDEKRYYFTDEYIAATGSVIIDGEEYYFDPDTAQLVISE
BioA inh: blocks M. tuberculosis BioA enzyme activity. inhibition, % at 9.99 µM. purified M. tuberculosis BioA enzyme, plate reader. AID 602481. 0.096% of 360,000 active; in the data active = inhibition above about 40%
PrP 5UTR inh: suppresses PrP 5' UTR mRNA reporter expression; cell-based PrP 5' UTR mRNA reporter, plate reader; inhibition, % (concentration not given with the values); 0.35% of 340,000 active; AID 488862; in the data active = inhibition above about 52%; also: 0 = median of the neutral control wells
FadD28 binding: blocks FadD28 binding to the bisubstrate probe | fluorescence polarization | inhibition, % at 12.5 µM | 0.22% of 360,000 active; in the data active = inhibition above about 8.5%, passing the limit was not always enough
PrP UTR cherry: prion 5' UTR mRNA inhibition, cherry-pick retest. shares compounds with PrP 5UTR inh. cell-based prion protein 5' UTR reporter, plate reader. inhibition, % at 2.5 µM. 48% of 1,100 active. AID 504592; in the data active = inhibition above about 54%
* marks the source's active call; other numbers are inactive results.

`Cc1cc(NC(=S)N(Cc2ccc(Cl)cc2)Cc2ccc(C(=O)O)cc2)ccc1Cl` gave PfHsp40 yeast inconclusive, TcdB inh 1, BioA inh 9, PrP 5UTR inh -7 and FadD28 binding 2.
Screening COc1cccc(-c2ccc3ncnc(NCc4cc(C)cs4)c3c2)c1 returned PfHsp40 yeast inconclusive, TcdB inh 1, BioA inh 0, PrP 5UTR inh 61*, FadD28 binding -10 and PrP UTR cherry -3.
For CC1CCCC=CC2CC(OC(=O)CN(C)C)CC2C(O)C=CC(=O)O1 (centres undefined) the results were PfHsp40 yeast 0, TcdB inh 1, PrP 5UTR inh 81*, FadD28 binding -2 and PrP UTR cherry 90*.
Screening CNC(=O)C[C@H]1CC[C@@H]2[C@H](COC[C@@H](O)CN2S(=O)(=O)c2ccccc2Cl)O1 returned TcdB inh 0 and BioA inh -2.
COc1ccc(NC(=O)Nc2ccc3c(c2)C(=O)N([C@@H](C)CO)C[C@@H](C)[C@H](CN(C)Cc2ccc(C(=O)O)cc2)OCCCC[C@H](C)O3)cc1 was read as TcdB inh -1 and BioA inh 2.
`CN(CCc1ccccc1)C(=O)c1cccc(NC(=O)Cc2cccc(NC(=O)C3CCCN(C(=O)C4CC4)C3)c2)c1` (centres undefined) gave PfHsp40 yeast -1, TcdB inh 1, BioA inh -1, PrP 5UTR inh 53*, FadD28 binding -1 and PrP UTR cherry -59.
Screening O=C(C1CC(=O)N(c2ccc3c(c2)OCCO3)C1)N1CCN(Cc2ccccc2F)CC1 (centres undefined) returned PfHsp40 yeast 0, TcdB inh 1, BioA inh 2, PrP 5UTR inh 86*, FadD28 binding -3 and PrP UTR cherry -9.
`O=C(NC(=S)N1CCOCC1)C12CC3CCC(CC(C3)C1)C2` gave PfHsp40 yeast -1, PrP 5UTR inh -24 and FadD28 binding -4.
Screening Cc1nc2ccccc2c(=O)n1-c1ccc(Cl)cc1[N+](=O)[O-] returned PfHsp40 yeast -3, TcdB inh 1, PrP 5UTR inh 80*, FadD28 binding -4 and PrP UTR cherry -10.
For CCOC(=O)c1c(SCCN2CCCC2)n(-c2ccccc2)c(=S)n(-c2ccccc2)c1=O the results were PfHsp40 yeast 1, TcdB inh 1, PrP 5UTR inh 65*, FadD28 binding -2 and PrP UTR cherry 21.
`Cc1c(/C=N\NC(=O)C2COc3ccccc3O2)c2ccccc2n1C` (centres undefined) gave PfHsp40 yeast 4, PrP 5UTR inh 67*, FadD28 binding -2 and PrP UTR cherry 83*.
Screening Cc1cccc(NC(=O)C2Cc3ccccc3CN2C(=O)OCc2ccccc2)c1C (centres undefined) returned PfHsp40 yeast 1, TcdB inh 2, PrP 5UTR inh -11 and FadD28 binding -1.
For Cc1cc(NC(=O)c2ccc(Br)c([N+](=O)[O-])c2)no1 the results were PfHsp40 yeast 1, TcdB inh 1, BioA inh -1, PrP 5UTR inh 83*, FadD28 binding 1 and PrP UTR cherry -7.
Screening COc1ccc(/C=C/CN2CCN(Cc3ccccc3)C(CCO)C2)cc1 (centres undefined) returned PfHsp40 yeast -1, TcdB inh 1, PrP 5UTR inh 76*, FadD28 binding -4 and PrP UTR cherry -57.
`C[C@@H]1CN([C@H](C)CO)C(=O)c2cc(NS(=O)(=O)c3cn(C)cn3)ccc2O[C@@H](C)CCCCO[C@H]1CN(C)Cc1ccncc1` gave TcdB inh -1 and BioA inh -2.
`COc1ncccc1-c1cnc2cccnn12` gave TcdB inh 1, BioA inh 0 and FadD28 binding -2.
CCN1C(=O)[C@H]2[C@H]3CN=C(SCC4CC4)N3[C@@](Cc3ccccc3)(C(=O)OC)[C@H]2C1=O was read as PfHsp40 yeast -2, TcdB inh 2, BioA inh -1, PrP 5UTR inh 64*, FadD28 binding -1 and PrP UTR cherry -1.
For O=C(C[C@H]1C[C@H]2c3cc(NC(=O)Nc4ccccc4)ccc3O[C@H]2[C@@H](CO)O1)NCC1CC1 the results were TcdB inh 0 and BioA inh 12.
For COC(=O)C(c1ccccc1)C(CC(=O)c1ccccc1)c1ccccc1 (centres undefined) the results were TcdB inh 0, BioA inh 0 and FadD28 binding -2.
Cc1nn(CCCC(=O)Nc2cccnc2Cl)c(C)c1[N+](=O)[O-] was read as PfHsp40 yeast -2, TcdB inh 1, BioA inh 1, PrP 5UTR inh 52*, FadD28 binding -3 and PrP UTR cherry -10.
For COC(=O)Cc1ccc(NC(=O)c2ccc(C(C)(C)C)cc2)cc1 the results were PfHsp40 yeast 12, BioA inh 3, PrP 5UTR inh 79*, FadD28 binding -4 and PrP UTR cherry 65*.
Screening CCOC(=O)C1CCCN(C2CC(=O)N(c3ccccc3)C2=O)C1 (centres undefined) returned PfHsp40 yeast 0, TcdB inh 1, BioA inh -1, PrP 5UTR inh -16 and FadD28 binding 1.
O=C1NC2C(O)C(O)C(O)C(O)C2c2cc3c(c(O)c21)OCO3 (centres undefined) was read as PfHsp40 yeast 0, TcdB inh 0, PrP 5UTR inh 61*, FadD28 binding -1 and PrP UTR cherry 83*.
CCN(CC)c1ccc(C2NC(=O)c3ccccc3N2)cc1 (centres undefined) was read as PfHsp40 yeast -3, TcdB inh 0, PrP 5UTR inh 60*, FadD28 binding 0 and PrP UTR cherry -7.
CC(C)OC(=O)c1cc(C(=O)c2cc(Br)ccc2O)coc1=N was read as PfHsp40 yeast -1, TcdB inh -2, BioA inh -1, PrP 5UTR inh 63*, FadD28 binding 1 and PrP UTR cherry -15.
For N#Cc1c(N)n(-c2ccc(C(=O)O)cc2)c2nc3ccccc3nc12 the results were PfHsp40 yeast -1, TcdB inh -1, BioA inh 0, PrP 5UTR inh -151 and FadD28 binding -4.
N/C(=N\OC(=O)c1ccc(=O)n(Cc2ccccc2)c1)c1ccccn1 was read as PfHsp40 yeast 1, TcdB inh 3, BioA inh 3, PrP 5UTR inh -15 and FadD28 binding -2.
Screening COc1ccc2c3c(n(C)c2c1)[C@@H](CO)N(Cc1ccncc1)CC31CN(C(=O)C2CC2)C1 returned TcdB inh -2.
Screening CN(C)CCCNC(=O)c1ccc(Oc2ccccc2)cc1 returned PfHsp40 yeast -1, TcdB inh 0, PrP 5UTR inh 88*, FadD28 binding -2 and PrP UTR cherry -12.
Nc1ncnc2c1ncn2[C@@H]1O[C@H](CNCc2ccc(OCC(=O)Nc3ccccn3)cc2)[C@@H](O)[C@H]1O was read as PfHsp40 yeast 0, TcdB inh 0, BioA inh 0, PrP 5UTR inh 87*, FadD28 binding inconclusive and PrP UTR cherry -19.
`Cc1c(Cc2ccccc2)sc(/N=C/c2c(O)ccc3ccccc23)c1C(N)=O` gave PfHsp40 yeast 0, BioA inh 0, PrP 5UTR inh -20 and FadD28 binding -1.
